# Laboratory results: paper PMC7862700, “An all-to-all approach to the identification of sequence-specific readers for epigenetic DNA modifications on cytosine”
# Experiments:
# Assay in all cases: DAPPL (digital affinity profiling via proximity ligation, sequencing); 10 mM Tris-HCl pH 7.5, 50 mM NaCl, 1 mM DTT, 4% glycerol, room temperature, 30 min; GST-TFs on glutathione beads, 16-mer random dsDNA library, 0.1% formaldehyde crosslink after washing; high values mean tight binding
# [1] = biological target: T1, FLI1 (Homo sapiens, UniProt Q01543 1-452); conditions: protein: recombinant; tags: N-terminal GST; dsDNA, one strand shown
# T1 sequence: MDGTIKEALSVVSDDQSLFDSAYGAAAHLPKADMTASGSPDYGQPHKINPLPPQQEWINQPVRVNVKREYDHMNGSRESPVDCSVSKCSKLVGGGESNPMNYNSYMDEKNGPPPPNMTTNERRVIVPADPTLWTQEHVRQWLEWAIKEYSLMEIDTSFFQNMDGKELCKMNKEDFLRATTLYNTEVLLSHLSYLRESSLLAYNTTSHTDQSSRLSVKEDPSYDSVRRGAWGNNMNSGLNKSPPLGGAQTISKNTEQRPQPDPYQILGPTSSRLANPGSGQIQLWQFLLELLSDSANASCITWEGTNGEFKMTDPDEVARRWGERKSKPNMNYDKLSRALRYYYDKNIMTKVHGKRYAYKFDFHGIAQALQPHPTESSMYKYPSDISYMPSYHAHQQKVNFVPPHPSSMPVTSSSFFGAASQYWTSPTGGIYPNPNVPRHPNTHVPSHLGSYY
# Procedure, shortened: (§1)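 Sequencing on an Illumina NextSeq500 followed washing, crosslinking with 0.1% formaldehyde, proximity ligation (BsaI/T4 ligase, 1 h, 37 °C) and PCR amplification of pools that had been incubated for 30 min at room temperature with 200 nmole of a random double-stranded 16-mer DNA library in Tris/NaCl/DTT/glycerol buffer. Each pool held DNA-barcoded human transcription factors, expressed in yeast as GST fusions and captured on glutathione beads, plus a tag-only sample. Binding signal is a hexamer's read frequency for a factor divided by its frequency in the tag-only sample.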
# [2] = biological target: T2, ELK1 (Homo sapiens, UniProt P19419 1-428); conditions: protein: recombinant; tags: N-terminal GST; dsDNA, one strand shown
# T2 sequence: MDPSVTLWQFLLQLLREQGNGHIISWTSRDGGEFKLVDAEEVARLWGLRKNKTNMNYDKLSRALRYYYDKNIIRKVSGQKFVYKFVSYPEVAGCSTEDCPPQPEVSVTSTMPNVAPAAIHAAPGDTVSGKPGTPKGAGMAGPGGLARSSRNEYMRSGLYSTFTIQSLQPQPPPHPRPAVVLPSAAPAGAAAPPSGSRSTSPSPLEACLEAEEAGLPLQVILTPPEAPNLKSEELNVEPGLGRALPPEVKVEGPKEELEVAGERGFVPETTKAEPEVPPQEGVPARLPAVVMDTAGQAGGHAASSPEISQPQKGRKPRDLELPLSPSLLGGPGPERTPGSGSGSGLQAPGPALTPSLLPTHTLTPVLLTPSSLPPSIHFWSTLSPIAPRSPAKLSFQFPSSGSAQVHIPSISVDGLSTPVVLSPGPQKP
# Procedure, shortened: as §1
# [3] = biological target: T3, GABPA (Homo sapiens, UniProt Q06546 1-454); conditions: protein: recombinant; tags: N-terminal GST; dsDNA, one strand shown
# T3 sequence: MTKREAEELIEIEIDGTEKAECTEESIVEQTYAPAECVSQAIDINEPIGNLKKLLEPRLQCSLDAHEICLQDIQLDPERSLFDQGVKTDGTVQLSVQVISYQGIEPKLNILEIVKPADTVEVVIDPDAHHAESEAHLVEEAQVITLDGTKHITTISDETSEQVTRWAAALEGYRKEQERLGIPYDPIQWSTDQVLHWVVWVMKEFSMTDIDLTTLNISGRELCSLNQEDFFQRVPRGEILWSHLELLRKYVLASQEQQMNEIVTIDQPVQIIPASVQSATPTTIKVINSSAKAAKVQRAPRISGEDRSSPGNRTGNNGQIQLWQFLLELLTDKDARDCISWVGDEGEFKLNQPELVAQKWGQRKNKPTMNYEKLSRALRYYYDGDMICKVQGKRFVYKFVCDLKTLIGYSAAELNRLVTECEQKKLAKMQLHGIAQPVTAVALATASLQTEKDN
# Procedure, shortened: as §1
# [4] = biological target: T4, ERG (Homo sapiens, UniProt P11308 1-479); conditions: protein: recombinant; tags: N-terminal GST; dsDNA, one strand shown
# T4 sequence: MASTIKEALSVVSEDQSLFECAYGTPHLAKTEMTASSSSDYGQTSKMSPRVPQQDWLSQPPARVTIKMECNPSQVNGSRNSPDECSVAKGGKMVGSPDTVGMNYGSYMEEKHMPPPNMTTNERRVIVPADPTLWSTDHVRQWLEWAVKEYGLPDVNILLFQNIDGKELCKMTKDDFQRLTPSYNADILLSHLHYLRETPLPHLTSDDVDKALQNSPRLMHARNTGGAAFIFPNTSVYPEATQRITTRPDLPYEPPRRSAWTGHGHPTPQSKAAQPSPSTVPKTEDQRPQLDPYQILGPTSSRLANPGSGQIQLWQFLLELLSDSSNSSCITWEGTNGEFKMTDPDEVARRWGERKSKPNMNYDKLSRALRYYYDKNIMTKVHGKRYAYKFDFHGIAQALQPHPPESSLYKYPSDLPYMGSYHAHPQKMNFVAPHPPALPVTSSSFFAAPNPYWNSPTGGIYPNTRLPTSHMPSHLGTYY
# Procedure, shortened: as §1
# [5] = biological target: ELF1 (Homo sapiens, UniProt P32519 1-619); conditions: protein: recombinant; tags: N-terminal GST; dsDNA, one strand shown
# Sequence of ELF1 (P32519 whole entry): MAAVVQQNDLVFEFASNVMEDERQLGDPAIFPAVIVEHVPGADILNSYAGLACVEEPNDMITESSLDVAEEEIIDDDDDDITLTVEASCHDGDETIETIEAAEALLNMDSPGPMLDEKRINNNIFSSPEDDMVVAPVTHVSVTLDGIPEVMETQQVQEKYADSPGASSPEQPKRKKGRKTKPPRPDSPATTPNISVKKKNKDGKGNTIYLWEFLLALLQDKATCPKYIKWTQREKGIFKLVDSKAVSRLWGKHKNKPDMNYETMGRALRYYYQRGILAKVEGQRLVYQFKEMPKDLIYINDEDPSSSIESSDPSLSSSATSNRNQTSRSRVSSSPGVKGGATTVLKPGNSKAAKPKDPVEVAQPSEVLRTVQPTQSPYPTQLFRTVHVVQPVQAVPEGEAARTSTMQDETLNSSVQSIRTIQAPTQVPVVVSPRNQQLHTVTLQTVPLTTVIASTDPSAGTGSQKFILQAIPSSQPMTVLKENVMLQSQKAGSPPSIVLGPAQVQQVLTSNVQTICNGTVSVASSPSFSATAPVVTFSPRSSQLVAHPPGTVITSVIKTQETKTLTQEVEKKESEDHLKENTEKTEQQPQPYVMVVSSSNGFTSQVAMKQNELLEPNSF
# Procedure, shortened: as §1
# [6] = biological target: T5, EHF (Homo sapiens, UniProt Q9NZC4 1-300); conditions: protein: recombinant; tags: N-terminal GST; dsDNA, one strand shown
# T5 sequence: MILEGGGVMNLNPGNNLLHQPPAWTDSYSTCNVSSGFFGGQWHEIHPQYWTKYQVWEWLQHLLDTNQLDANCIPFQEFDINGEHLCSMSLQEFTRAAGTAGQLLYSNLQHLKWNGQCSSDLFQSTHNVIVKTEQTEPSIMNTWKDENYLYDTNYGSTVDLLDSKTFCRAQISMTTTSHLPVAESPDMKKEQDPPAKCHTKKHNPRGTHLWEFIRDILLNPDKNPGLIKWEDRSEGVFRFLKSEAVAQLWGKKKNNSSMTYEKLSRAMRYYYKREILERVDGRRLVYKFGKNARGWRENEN
# Procedure, shortened: as §1
# [7] = biological target: SPI1 (Homo sapiens, UniProt P17947 1-270); conditions: protein: recombinant; tags: N-terminal GST; dsDNA, one strand shown
# Procedure, shortened: as §1
# [8] = biological target: SPIB (Homo sapiens, UniProt Q01892 1-262); conditions: protein: recombinant; tags: N-terminal GST; dsDNA, one strand shown
# Sequence of SPIB (Q01892 whole entry): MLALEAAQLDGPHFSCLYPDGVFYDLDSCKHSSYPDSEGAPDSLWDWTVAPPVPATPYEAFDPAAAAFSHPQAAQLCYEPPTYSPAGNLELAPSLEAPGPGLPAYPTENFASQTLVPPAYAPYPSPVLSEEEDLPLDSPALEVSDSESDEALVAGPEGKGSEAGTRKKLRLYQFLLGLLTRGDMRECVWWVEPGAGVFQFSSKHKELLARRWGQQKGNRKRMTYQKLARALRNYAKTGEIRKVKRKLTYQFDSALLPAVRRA
# Procedure, shortened: as §1
# [9] = biological target: T6, ELK3 (Homo sapiens, UniProt P41970 1-407); conditions: protein: recombinant; tags: N-terminal GST; dsDNA, one strand shown
# T6 sequence: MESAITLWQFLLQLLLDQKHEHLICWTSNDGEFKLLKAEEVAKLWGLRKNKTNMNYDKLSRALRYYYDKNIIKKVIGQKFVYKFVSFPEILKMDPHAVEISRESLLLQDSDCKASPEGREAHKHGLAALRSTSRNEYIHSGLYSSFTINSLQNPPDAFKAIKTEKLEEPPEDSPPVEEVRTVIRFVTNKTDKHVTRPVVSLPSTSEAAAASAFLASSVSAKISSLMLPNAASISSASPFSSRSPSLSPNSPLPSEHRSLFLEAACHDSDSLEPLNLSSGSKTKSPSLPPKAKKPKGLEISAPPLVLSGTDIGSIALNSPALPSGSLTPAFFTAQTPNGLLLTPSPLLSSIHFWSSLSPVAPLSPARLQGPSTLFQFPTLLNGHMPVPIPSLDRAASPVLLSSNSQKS
# Procedure, shortened: as §1
# [10] = biological target: T7, FEV (Homo sapiens, UniProt Q99581 1-238); conditions: protein: recombinant; tags: N-terminal GST; dsDNA, one strand shown
# T7 sequence: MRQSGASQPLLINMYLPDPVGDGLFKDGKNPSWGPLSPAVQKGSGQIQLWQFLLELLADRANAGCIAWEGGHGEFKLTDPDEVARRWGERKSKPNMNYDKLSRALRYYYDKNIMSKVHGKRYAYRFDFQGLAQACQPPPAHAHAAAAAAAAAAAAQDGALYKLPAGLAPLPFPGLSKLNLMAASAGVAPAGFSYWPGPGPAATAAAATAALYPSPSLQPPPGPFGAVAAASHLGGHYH
# Procedure, shortened: as §1
# [11] = biological target: ETV5 (Homo sapiens, UniProt P41161 1-510); conditions: protein: recombinant; tags: N-terminal GST; dsDNA, one strand shown
# Sequence of ETV5 (P41161 whole entry): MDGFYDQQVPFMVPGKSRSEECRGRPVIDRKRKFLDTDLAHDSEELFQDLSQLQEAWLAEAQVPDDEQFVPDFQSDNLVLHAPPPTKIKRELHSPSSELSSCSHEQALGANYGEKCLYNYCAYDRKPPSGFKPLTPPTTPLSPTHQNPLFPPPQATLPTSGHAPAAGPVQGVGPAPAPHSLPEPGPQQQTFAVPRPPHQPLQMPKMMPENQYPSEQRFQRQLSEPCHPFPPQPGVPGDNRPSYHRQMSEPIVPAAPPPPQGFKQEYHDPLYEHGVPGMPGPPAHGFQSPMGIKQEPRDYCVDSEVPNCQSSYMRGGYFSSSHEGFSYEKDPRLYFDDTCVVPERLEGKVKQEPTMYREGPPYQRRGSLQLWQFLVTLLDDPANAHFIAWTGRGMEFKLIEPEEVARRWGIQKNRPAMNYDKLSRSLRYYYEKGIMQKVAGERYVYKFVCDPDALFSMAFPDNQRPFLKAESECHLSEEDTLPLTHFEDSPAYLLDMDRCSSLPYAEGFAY
# Procedure, shortened: as §1
# [12] = biological target: HSF1 (Homo sapiens, UniProt Q00613 1-529); conditions: protein: recombinant; tags: N-terminal GST; chain copies: 3; dsDNA, one strand shown
# Sequence of HSF1 (Q00613 whole entry): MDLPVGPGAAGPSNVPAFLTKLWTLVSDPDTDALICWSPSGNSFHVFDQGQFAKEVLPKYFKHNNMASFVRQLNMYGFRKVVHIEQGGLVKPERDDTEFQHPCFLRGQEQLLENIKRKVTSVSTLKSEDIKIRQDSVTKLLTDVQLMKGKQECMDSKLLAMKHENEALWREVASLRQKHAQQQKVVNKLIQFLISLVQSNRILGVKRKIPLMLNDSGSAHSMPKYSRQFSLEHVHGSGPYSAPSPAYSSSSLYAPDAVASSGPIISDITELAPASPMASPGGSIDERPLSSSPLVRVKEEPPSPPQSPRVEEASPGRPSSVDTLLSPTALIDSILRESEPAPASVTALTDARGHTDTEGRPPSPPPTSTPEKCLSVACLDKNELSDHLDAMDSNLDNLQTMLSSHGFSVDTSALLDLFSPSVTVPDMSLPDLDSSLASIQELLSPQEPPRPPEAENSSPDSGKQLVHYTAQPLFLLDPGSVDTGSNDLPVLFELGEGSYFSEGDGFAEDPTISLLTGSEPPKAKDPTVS
# Procedure, shortened: as §1
# [13] = biological target: T8, SPIC (Homo sapiens, UniProt Q8N5J4 1-248); conditions: protein: recombinant; tags: N-terminal GST; dsDNA, one strand shown
# T8 sequence: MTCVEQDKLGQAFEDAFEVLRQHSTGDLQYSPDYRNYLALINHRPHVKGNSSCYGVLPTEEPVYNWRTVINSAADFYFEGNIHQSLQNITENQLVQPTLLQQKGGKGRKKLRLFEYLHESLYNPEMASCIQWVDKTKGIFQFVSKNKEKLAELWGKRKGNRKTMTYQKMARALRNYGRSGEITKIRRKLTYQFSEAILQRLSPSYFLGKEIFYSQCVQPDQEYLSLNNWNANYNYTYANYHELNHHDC
# Procedure, shortened: as §1
# [14] = biological target: ELF4 (Homo sapiens, UniProt Q99607 1-663); conditions: protein: recombinant; tags: N-terminal GST; dsDNA, one strand shown
# Sequence of ELF4 (Q99607 whole entry): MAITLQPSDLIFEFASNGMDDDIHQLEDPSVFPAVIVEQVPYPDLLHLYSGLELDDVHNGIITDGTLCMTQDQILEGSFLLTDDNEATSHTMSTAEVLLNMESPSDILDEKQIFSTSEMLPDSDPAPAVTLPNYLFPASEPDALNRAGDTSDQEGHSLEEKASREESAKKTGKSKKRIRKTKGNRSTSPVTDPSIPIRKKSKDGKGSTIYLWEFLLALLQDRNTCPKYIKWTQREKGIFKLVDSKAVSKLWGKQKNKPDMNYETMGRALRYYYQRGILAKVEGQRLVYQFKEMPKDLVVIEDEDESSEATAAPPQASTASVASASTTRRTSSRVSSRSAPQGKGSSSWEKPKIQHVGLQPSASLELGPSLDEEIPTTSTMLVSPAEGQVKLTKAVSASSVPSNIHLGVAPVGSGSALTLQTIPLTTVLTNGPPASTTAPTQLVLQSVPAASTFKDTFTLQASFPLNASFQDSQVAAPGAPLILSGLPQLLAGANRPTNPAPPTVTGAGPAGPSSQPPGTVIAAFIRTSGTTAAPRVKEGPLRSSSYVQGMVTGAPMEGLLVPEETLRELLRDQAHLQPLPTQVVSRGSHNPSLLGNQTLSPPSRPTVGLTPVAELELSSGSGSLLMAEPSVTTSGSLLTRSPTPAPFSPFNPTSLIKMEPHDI
# Procedure, shortened: as §1
# [15] = biological target: T9, ELK4 (Homo sapiens, UniProt P28324-2 1-405); conditions: protein: recombinant; tags: N-terminal GST; dsDNA, one strand shown
# T9 sequence: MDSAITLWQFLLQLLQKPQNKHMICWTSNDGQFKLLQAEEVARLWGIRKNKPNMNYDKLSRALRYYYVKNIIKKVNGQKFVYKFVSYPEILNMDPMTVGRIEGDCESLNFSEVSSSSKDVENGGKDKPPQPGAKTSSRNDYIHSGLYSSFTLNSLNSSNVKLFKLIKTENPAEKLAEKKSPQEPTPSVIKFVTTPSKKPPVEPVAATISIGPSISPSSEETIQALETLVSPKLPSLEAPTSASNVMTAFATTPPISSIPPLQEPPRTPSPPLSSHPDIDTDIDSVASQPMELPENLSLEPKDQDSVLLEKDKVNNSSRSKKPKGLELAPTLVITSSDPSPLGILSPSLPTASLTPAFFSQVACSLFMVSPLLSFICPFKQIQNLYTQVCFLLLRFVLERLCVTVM
# Procedure, shortened: as §1
# [16] = biological target: T10, ETV2 (Homo sapiens, UniProt O00321 1-342); conditions: protein: recombinant; tags: N-terminal GST; dsDNA, one strand shown
# T10 sequence: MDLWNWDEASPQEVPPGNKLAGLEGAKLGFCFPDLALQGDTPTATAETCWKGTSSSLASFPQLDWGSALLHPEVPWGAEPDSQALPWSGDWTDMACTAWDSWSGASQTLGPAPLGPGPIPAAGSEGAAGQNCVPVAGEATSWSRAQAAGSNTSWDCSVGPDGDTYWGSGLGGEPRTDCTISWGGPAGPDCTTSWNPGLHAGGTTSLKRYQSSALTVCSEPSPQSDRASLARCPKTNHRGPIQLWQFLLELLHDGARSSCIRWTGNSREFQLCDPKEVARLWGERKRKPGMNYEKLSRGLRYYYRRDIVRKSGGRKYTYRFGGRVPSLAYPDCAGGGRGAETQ
# Procedure, shortened: as §1
# [17] = biological target: T11, ELF3 (Homo sapiens, UniProt P78545 1-371); conditions: protein: recombinant; tags: N-terminal GST; dsDNA, one strand shown
# T11 sequence: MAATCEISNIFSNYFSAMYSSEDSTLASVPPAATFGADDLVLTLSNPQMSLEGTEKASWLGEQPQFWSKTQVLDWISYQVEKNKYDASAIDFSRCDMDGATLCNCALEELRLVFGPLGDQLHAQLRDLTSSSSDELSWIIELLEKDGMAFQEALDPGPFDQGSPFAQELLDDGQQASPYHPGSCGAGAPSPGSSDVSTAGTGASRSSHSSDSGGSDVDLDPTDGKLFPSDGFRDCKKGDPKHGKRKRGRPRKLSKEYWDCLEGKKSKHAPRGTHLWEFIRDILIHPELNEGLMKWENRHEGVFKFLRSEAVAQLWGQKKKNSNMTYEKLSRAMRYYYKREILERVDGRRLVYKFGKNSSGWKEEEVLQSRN
# Procedure, shortened: as §1
# [18] = biological target: CRX (Homo sapiens, UniProt O43186 1-299); conditions: protein: recombinant; tags: N-terminal GST; dsDNA, one strand shown
# Sequence of CRX (O43186 whole entry): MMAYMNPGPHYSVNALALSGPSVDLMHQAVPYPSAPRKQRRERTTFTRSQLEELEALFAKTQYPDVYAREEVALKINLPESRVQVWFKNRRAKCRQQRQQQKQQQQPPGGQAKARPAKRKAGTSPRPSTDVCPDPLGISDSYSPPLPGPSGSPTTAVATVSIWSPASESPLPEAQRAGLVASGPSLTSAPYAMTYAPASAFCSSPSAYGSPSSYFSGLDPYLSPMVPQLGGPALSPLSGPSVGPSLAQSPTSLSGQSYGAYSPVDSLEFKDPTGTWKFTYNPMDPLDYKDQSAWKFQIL
# Procedure, shortened: as §1
# [19] = biological target: ETV1 (Homo sapiens, UniProt P50549 1-477); conditions: protein: recombinant; tags: N-terminal GST; dsDNA, one strand shown
# Sequence of ETV1 (P50549 whole entry): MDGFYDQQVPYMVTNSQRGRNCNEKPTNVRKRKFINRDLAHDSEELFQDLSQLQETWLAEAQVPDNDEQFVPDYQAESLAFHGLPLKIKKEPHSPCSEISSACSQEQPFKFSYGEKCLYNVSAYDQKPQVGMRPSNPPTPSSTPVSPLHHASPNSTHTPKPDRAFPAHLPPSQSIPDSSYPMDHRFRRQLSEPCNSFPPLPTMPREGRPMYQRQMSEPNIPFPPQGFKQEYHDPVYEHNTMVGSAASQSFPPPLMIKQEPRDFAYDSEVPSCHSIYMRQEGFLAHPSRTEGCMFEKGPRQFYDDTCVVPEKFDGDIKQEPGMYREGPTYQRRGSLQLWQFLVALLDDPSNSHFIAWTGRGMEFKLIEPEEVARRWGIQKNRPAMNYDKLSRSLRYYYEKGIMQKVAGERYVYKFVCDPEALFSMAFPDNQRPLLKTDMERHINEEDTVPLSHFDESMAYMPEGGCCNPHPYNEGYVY
# Procedure, shortened: as §1
sequence,measurement,setting,value
ATTTCA,binding signal,[1],"1.23 fold enrichment (6-mer frequency, TF over GST control)"
same,binding signal,[2],"1.17 fold enrichment (6-mer frequency, TF over GST control)"
same,binding signal,[3],"1.23 fold enrichment (6-mer frequency, TF over GST control)"
same,binding signal,[4],"1.25 fold enrichment (6-mer frequency, TF over GST control)"
same,binding signal,[5],"1.21 fold enrichment (6-mer frequency, TF over GST control)"
same,binding signal,[6],"1.24 fold enrichment (6-mer frequency, TF over GST control)"
same,binding signal,[7],"1.23 fold enrichment (6-mer frequency, TF over GST control)"
same,binding signal,[8],"1.26 fold enrichment (6-mer frequency, TF over GST control)"
same,binding signal,[9],"1.23 fold enrichment (6-mer frequency, TF over GST control)"
same,binding signal,[10],"1.25 fold enrichment (6-mer frequency, TF over GST control)"
same,binding signal,[11],"1.27 fold enrichment (6-mer frequency, TF over GST control)"
same,binding signal,[12],"1.26 fold enrichment (6-mer frequency, TF over GST control)"
same,binding signal,[13],"1.18 fold enrichment (6-mer frequency, TF over GST control)"
same,binding signal,[14],"1.27 fold enrichment (6-mer frequency, TF over GST control)"
same,binding signal,[15],"1.27 fold enrichment (6-mer frequency, TF over GST control)"
same,binding signal,[16],"1.28 fold enrichment (6-mer frequency, TF over GST control)"
same,binding signal,[17],"1.16 fold enrichment (6-mer frequency, TF over GST control)"
same,binding signal,[18],"1.22 fold enrichment (6-mer frequency, TF over GST control)"
same,binding signal,[19],"1.25 fold enrichment (6-mer frequency, TF over GST control)"
